In PubChem BioAssay AID2781 (National Center for Advancing Translational Sciences (NCATS), 2010):
Calls of active or inactive are those of the source.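 Rule for the calls: active = compound whose NMR saturation transfer difference test with menin is positive, showing direct binding to the protein; inactive = the rest.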

target: Menin (Homo sapiens) (UniProt O00255); test: Confirmation of Inhibitors Targeting the Menin-MLL Interaction in MLL Related Leukemias: NMR spectroscopy to verify direct binding of compounds to menin; conditions: purified menin, NMR STD binding, 100 uM
Sequence (O00255 whole entry, looked up, the tested form may be a part): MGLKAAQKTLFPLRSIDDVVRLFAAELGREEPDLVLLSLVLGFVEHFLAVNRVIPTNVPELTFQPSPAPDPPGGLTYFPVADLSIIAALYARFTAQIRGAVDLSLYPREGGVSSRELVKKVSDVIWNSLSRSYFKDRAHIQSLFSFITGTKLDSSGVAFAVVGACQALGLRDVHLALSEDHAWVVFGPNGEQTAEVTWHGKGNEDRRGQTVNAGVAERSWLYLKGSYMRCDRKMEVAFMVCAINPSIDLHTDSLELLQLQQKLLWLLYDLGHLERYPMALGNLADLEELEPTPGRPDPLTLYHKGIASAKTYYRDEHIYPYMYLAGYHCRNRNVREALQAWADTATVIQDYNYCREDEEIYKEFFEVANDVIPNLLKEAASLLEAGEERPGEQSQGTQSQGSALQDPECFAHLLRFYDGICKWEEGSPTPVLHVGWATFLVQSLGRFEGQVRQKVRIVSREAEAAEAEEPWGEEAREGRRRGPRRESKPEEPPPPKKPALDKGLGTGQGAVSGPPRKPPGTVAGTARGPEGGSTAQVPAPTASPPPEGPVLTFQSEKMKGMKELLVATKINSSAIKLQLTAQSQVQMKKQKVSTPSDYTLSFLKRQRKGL
Text: qHTS Assay for Inhibitors Targeting the Menin-MLL Interaction in MLL Related Leukemias NIH Chemical Genomics Center [NCGC] NIH Molecular Libraries Probe Centers Network [MLPCN] MLPCN Grant: MH084875-01A1 Assay Submitter (PI): Jolanta Grembecka, Tomasz Cierpicki, University of Virginia Translocations of the MLL (Mixed Lineage Leukemia) gene are frequently found in human leukemias affecting both children and adults. Fusion of MLL to one of more than 60 genes results in generation of oncogenic proteins upregulating Hox genes, which are vital to blood cell development. Patients harboring fusion of the MLL gene suffer from aggressive leukemias and respond poorly to available therapies. All of the oncogenic fusion proteins have a preserved N-terminal fragment of MLL that has been identified to interact with menin. It has been recently discovered that association with menin is critical to the leukemogenic activity of the MLL fusion oncoproteins. Selective targeting of the menin-MLL interaction could provide an attractive therapeutic approach to develop novel drugs for MLL-related leukemias. Small molecules blocking the menin-MLL interaction should reverse the oncogenic potential of MLL fusion proteins. We have developed and optimized a fluorescence polarization-based assay for the identification of Menin-MLL inhibitors. The assay was run employing two different MLL-derived peptides. The present assay uses a 12 amino acid peptide labeled with fluorescein at its N-terminus. This peptide consists of the menin high affinity binding motif from MLL and is potently bound by menin. Another peptide with a mutated sequence, labeled with Texas Red, was used in parallel as a less stringent screen for inhibitors. The present assay was developed to confirm hits from this primary screen, examining saturation transfer differences in NMR spectra upon incubation of the menin protein with compound.
The Menin protein, the MLL-wild type (w.t.) derived peptide (N-terminal 12 amino acids), the MLL-derived peptide labeled with Texas Red and the MLL-w.t. peptide labeled with Fluorescein were kindly supplied by laboratory of Dr. Jolanta Grembecka, University of Virginia. All protein and peptide solutions were stored in single use aliquots at -80C. The Buffer components for all assays were purchased from Sigma-Aldrich (St. Louis, MO) and Invitrogen (Carlsbad, CA). Assay Reagents: 1. Menin protein 2. MLL w.t. 3. NMR buffer: 50mM phosphate, 50mM NaCl, 1mM DTT, pH = 7.5 NMR protocol: 1. Prepare 450 uL of menin (2.5 uM) in complex with 100uM compound in NMR buffer and run STD (Saturation Transfer Difference) on NMR Bruker 600 MHz 2. Prepare 450 uL of menin (2.5 uM) in complex with 100 uM compound and 25uM of MLL w.t. in NMR buffer and run STD (Saturation Transfer Difference) on NMR Bruker 600 MHz

SMILES	outcome
NS(=O)(=O)c1ccc(NC(=O)c2ccc(-c3ccccc3)cc2)cc1	inactive; negative
O=C(Nc1ccc(F)c(Cl)c1)c1cc(-c2ccco2)on1	inactive; negative
COc1ccc2[nH]c3c(C)c4ccncc4c(C)c3c2c1	inactive; negative
O=C(CSc1nc(O)cc(=O)n1-c1ccccc1)c1ccc(Br)cc1	inactive; negative
O=C(C[N+]12CC[N+](CC(=O)c3ccc(F)cc3)(CC1)CC2)c1ccc(F)cc1	active; positive
CC(=O)NC1C(=O)N(CCN2CCOCC2)c2ccc(C)cc21 (stereo not given)	inactive; negative
CCN(CC)Cc1cc2[nH]c3c4ccc(Cl)cc4ncc3c2cc1OC	inactive; negative
CS(=O)(=O)c1ccc2nc(NC(=O)Nc3cccc(Cl)c3)sc2c1	inactive; negative
O=C(Nc1nnc(-c2ccccc2SCc2ccccc2)s1)Nc1ccccc1F	inactive; negative
Cc1sc2ncnc(NC3CCN(Cc4ccccc4)CC3)c2c1C	active; positive
COc1ccccc1NS(=O)(=O)c1cc(N2Cc3ccccc3C2=N)ccc1N1CCOCC1	inactive; negative
O=C(O)c1ccccc1NS(=O)(=O)c1cccc(-n2sc3ccccc3c2=O)c1	inactive; negative
CC(c1ccccc1)c1nnc(NC(=O)Nc2ccccc2F)s1 (stereo not given)	inactive; negative
O=C(CCC1CCCCC1)NCCN1C2=NC[C@H](Cc3ccc(O)cc3)N2C[C@H]1Cc1ccc(O)cc1	active; positive
C[C@H](NC(=O)c1cc2c(cn1)[nH]c1ccccc12)C(=O)O	inactive; negative
Cc1nc(N2CCN(C)CC2)c2c3c(sc2n1)CCCC3	inactive; negative
Cc1ccc(-c2cc(C(=O)Nc3cc(C)ccc3O)no2)cc1	inactive; negative
O=C1C(SCCO)=C(SCCO)C(=O)c2ccccc21	inactive; negative
CCOc1ccc2c(c1)C(NC(C)=O)C(=O)N2CCN1CCOCC1 (stereo not given)	inactive; negative
CCC(=O)Nc1ccc(-c2cc(-c3ccccc3)nc(-c3ccc(NC(=O)CC)cc3)n2)cc1	inactive; negative
